Laboratory results: the supplement of paper PMC7261846
Where a name gives a salt, the structure may show the parent alone. ± gives the uncertainty stated by the source.

Test system: Candida albicans SNY425 biofilm
Assay: biofilm OD600 with compound plus antifungal (OD600 (absorbance)); higher = more biofilm remaining
[1] = assay detail: disruption of 24-h mature biofilm (compound + antifungal for a second 24 h)
[2] = assay detail: sustained inhibition (compound + antifungal during 90-min adherence and 24-h growth)

Row | SMILES | biofilm OD600 [1] | biofilm OD600 [2]
1 | CC(C)C[C@H](NC(=O)[C@@H](O)[C@H](N)Cc1ccccc1)C(=O)O [Bestatin·HCl] + OC(Cn1cncn1)(Cn1cncn1)c1ccc(F)cc1F [fluconazole] (first compound 12.5 µM) | 0.284 ± 0.013 | 0.163 ± 0.011
2 | CC1(C)C[C@@H]1C(=O)N/C(=C\CCCCSC[C@H](N)C(=O)O)C(=O)O [Cilastatin] + OC(Cn1cncn1)(Cn1cncn1)c1ccc(F)cc1F [fluconazole] (first compound 12.5 µM) | 0.271 ± 0.011 | 0.162 ± 0.012
3 | NC(N)=NCCC[C@H](NC(=O)[C@@H]1CCCN1C(=O)[C@H](N)Cc1ccccc1)C(=O)CCl + CC[C@H](C)C[C@H](C)CCCCCCCCC(=O)N[C@H]1C[C@@H](O)[C@@H](NCCN)NC(=O)[C@@H]2[C@@H](O)CCN2C(=O)[C@H]([C@H](O)CCN)NC(=O)[C@H]([C@H](O)[C@@H](O)c2ccc(O)cc2)NC(=O)[C@@H]2C[C@@H](O)CN2C(=O)[C@H]([C@@H](C)O)NC1=O [caspofungin] (first compound 12.5 µM) | 0.274 ± 0.0098 | 0.189 ± 0.011
4 | O=C(O[C@@H]1Cc2c(O)cc(O)cc2O[C@@H]1c1cc(O)c(O)c(O)c1)c1cc(O)c(O)c(O)c1 [Epigallocatechin gallate] + OC(Cn1cncn1)(Cn1cncn1)c1ccc(F)cc1F [fluconazole] (first compound 12.5 µM) | 0.262 ± 0.011 | 0.164 ± 0.01
5 | CC(C)C[C@H](NC(=O)[C@@H](O)[C@H](N)Cc1ccccc1)C(=O)O [Bestatin·HCl] + C[C@@H]1[C@H](O)[C@@H](C)/C=C/C=C/C=C/C=C/C=C/C=C/C=C/[C@H](O[C@@H]2O[C@H](C)[C@@H](O)[C@H](N)[C@@H]2O)C[C@@H]2O[C@](O)(C[C@@H](O)C[C@@H](O)[C@H](O)CC[C@@H](O)C[C@@H](O)CC(=O)O[C@H]1C)C[C@H](O)[C@H]2C(=O)O [amphotericin B] (first compound 12.5 µM) | 0.288 ± 0.0087 | 0.211 ± 0.0059
6 | CCN1C(=O)C=CC1=O [N-Ethylmaleimide] + OC(Cn1cncn1)(Cn1cncn1)c1ccc(F)cc1F [fluconazole] (first compound 4 µM) | 0.278 ± 0.0073 | 0.113 ± 0.011
7 | CNC(=O)[C@H](Cc1c[nH]c2ccccc12)NC(=O)[C@@H](CC(=O)NO)CC(C)C + C[C@@H]1[C@H](O)[C@@H](C)/C=C/C=C/C=C/C=C/C=C/C=C/C=C/[C@H](O[C@@H]2O[C@H](C)[C@@H](O)[C@H](N)[C@@H]2O)C[C@@H]2O[C@](O)(C[C@@H](O)C[C@@H](O)[C@H](O)CC[C@@H](O)C[C@@H](O)CC(=O)O[C@H]1C)C[C@H](O)[C@H]2C(=O)O [amphotericin B] (first compound 12.5 µM) | 0.281 ± 0.01 | 0.194 ± 0.0098
8 | CCCCCCCCCC(=O)N[C@@H](CCCN=C(N)N)C(=O)N[C@H](C(=O)N[C@@H](CCCCN)C(=O)N[C@@H](CCCN=C(N)N)C(=O)CCl)C(C)C + C[C@@H]1[C@H](O)[C@@H](C)/C=C/C=C/C=C/C=C/C=C/C=C/C=C/[C@H](O[C@@H]2O[C@H](C)[C@@H](O)[C@H](N)[C@@H]2O)C[C@@H]2O[C@](O)(C[C@@H](O)C[C@@H](O)[C@H](O)CC[C@@H](O)C[C@@H](O)CC(=O)O[C@H]1C)C[C@H](O)[C@H]2C(=O)O [amphotericin B] (first compound 4 µM) | 0.261 ± 0.0041 | 0.188 ± 0.0044
9 | C[C@H](NC(=O)[C@@H]1CCCN1C(=O)[C@@H]1CCCN1C(=O)[C@@H](O)[C@H](N)Cc1ccccc1)C(N)=O [Apstatin] + OC(Cn1cncn1)(Cn1cncn1)c1ccc(F)cc1F [fluconazole] (first compound 12.5 µM) | 0.287 ± 0.01 | 0.118 ± 0.0072
10 | Cc1cccc(C)c1OCC(=O)N[C@@H](Cc1ccccc1)[C@@H](O)C[C@H](Cc1ccccc1)NC(=O)[C@H](C(C)C)N1CCCNC1=O [lopinavir] + OC(Cn1cncn1)(Cn1cncn1)c1ccc(F)cc1F [fluconazole] (first compound 12.5 µM) | 0.246 ± 0.01 | 0.141 ± 0.021
11 | CC1(C)C[C@@H]1C(=O)N/C(=C\CCCCSC[C@H](N)C(=O)O)C(=O)O [Cilastatin] + C[C@@H]1[C@H](O)[C@@H](C)/C=C/C=C/C=C/C=C/C=C/C=C/C=C/[C@H](O[C@@H]2O[C@H](C)[C@@H](O)[C@H](N)[C@@H]2O)C[C@@H]2O[C@](O)(C[C@@H](O)C[C@@H](O)[C@H](O)CC[C@@H](O)C[C@@H](O)CC(=O)O[C@H]1C)C[C@H](O)[C@H]2C(=O)O [amphotericin B] (first compound 12.5 µM) | 0.293 ± 0.012 | 0.211 ± 0.015
12 | CCCCC[C@H](CC(=O)NO)C(=O)N[C@H](C(=O)N1CCC[C@H]1CO)C(C)C [Actinonin] + CC[C@H](C)C[C@H](C)CCCCCCCCC(=O)N[C@H]1C[C@@H](O)[C@@H](NCCN)NC(=O)[C@@H]2[C@@H](O)CCN2C(=O)[C@H]([C@H](O)CCN)NC(=O)[C@H]([C@H](O)[C@@H](O)c2ccc(O)cc2)NC(=O)[C@@H]2C[C@@H](O)CN2C(=O)[C@H]([C@@H](C)O)NC1=O [caspofungin] (first compound 12.5 µM) | 0.263 ± 0.021 | 0.182 ± 0.0058
